This is part of a sample that, as a whole, favours compounds with a hit. Of some 83,000 tested, about 20% had one in any assay.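 Single-concentration screen, 48 h exposure, 96-well plates. Endpoint: percent growth. Below 10 = active.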 The source made the active and inactive calls.
system: A549/ATCC NSCLC; experiment: NCI-60 one-dose screen, 48 h (100 = growth as untreated, 0 = no growth, -100 = all killed); settings: 10 µM unless noted

SMILES | growth
O=[N+]([O-])c1cc2c(cc1Br)-c1ccccc1C2 | 90.9% (inactive)
Clc1ccc(Nc2nc(Nc3ccccc3)nc(Nc3ccc(-c4cc(-c5ccc(Cl)cc5)on4)cc3)n2)cc1 | 38.9% (inactive)
Cc1cc(=O)c2c(C)ccc(C)c2[nH]1 | 93.1% (inactive)
Cc1cc(=O)[nH]n1-c1cc(Cl)ccc1N | 105% (inactive)
COc1cccc(C2CC(=O)Nc3cc4c(cc32)OCO4)c1OC (stereo unspecified) | 89.8% (inactive)
COc1ccccc1CNCCCCCCCCCCCCN1C(=O)c2ccc3c4c(ccc(c24)C1=O)C(=O)N(CCCCCCCCCCCCNCc1ccccc1OC)C3=O | 75.4% (inactive)
O=C1C=CC(=O)N1CCCCCCCCCCN1C(=O)C=CC1=O | 97.4% (inactive)
Cc1ccc(N=c2nc3sc4c(C)ccc(C)c4n3c(N)c2C#N)cc1 | 100% (inactive)
Cc1nc2nc(C(F)(F)F)[nH]c2nc1C | 99.7% (inactive)
CC(C)(C)[Si](C)(C)OC1[C@@H](CNC(=O)NC(=O)CCl)O[C@@H](n2cnc3c(N)ncnc32)[C@H]1O[Si](C)(C)C(C)(C)C (stereo partly specified) | -22.3% (active)
Fc1ccccc1Nc1ccc2nnc(-c3ccncc3)n2n1 | 103% (inactive)
NC(=O)c1nc2c([nH]c1=O)CCCC2 | 103% (inactive)
CCN1CCN(C(=S)SCC(=O)Nc2nc3ccc(OC)cc3s2)CC1 | 99.5% (inactive)
O=C(NCc1cccnc1)c1ccc([N+](=O)[O-])o1 | -10.5% (active)
N#CC1=C(N)Oc2cc(N)ccc2C1c1ccc(F)cc1 (stereo unspecified) | 74.2% (inactive)
O=c1[nH]c(-c2ccncc2)nc2sc3c(c12)CCCCCC3 | 43.7% (inactive)

SMILES | growth
CC1SC(c2cccc(Oc3ccccc3)c2)N(CCc2cccs2)C1=O (stereo unspecified) | -9.36% (active)
O=S(=O)(Nc1ncccn1)c1ccc(Nc2ccc3nnc(-c4ccncc4)n3n2)cc1 | 104% (inactive)
O=C1NC(=S)S/C1=C\c1cccc([N+](=O)[O-])c1 | 103% (inactive)
COCCOC1=C(Cl)C(=O)c2ccccc2C1=O | 21.6% (inactive)
O=C1NC(=O)C(CSc2ccccc2)(c2ccccc2)N1 (stereo unspecified) | 92.4% (inactive)
Clc1ccccc1Nc1ccc2nnc(-c3ccncc3)n2n1 | 89.9% (inactive)
COc1cc(CNCCCN2C(=O)c3ccc4c5c(ccc(c35)C2=O)C(=O)N(CCCNCc2cc(OC)c(OC)c(OC)c2)C4=O)cc(OC)c1OC | -84.8% (active)
O=C1C(OCCOc2ccccc2)=C(OCCOc2ccccc2)C(=O)c2ccccc21 | 17.4% (inactive)
COc1ccc(OC)c(C2C(C#N)=C(N)Oc3cc(O)ccc32)c1 (stereo unspecified) | 97.1% (inactive)
O=C1c2ccccc2C(=O)c2c(Nc3ccc(CCO)cc3)ccc(O)c21 | 67.5% (inactive)
CCOC(=O)c1c(Cl)c2c(n1Cc1ccc(OC)cc1)-c1oncc1CCC2 | 86.1% (inactive)
Cc1oc2c(c1C(=O)N1CC[C@@H](N)C1)C(=O)c1c(c(O)c3ccccc3c1O)C2=O | 12.4% (inactive)
O=C1c2[nH]cc(CN[C@@H]3CCCN3)c2C(=O)c2c1c(O)c1ccccc1c2O | -93.1% (active)
O=C1C(N2CCOCC2)=Cc2cccc3cccc1c23 | 88.5% (inactive)
COc1ccc(Cn2c(Br)c3c(c2-c2cc(OC)c(OC)c(OC)c2)CCc2sc(N)nc2-3)cc1 | 19% (inactive)
Nc1nc2c(s1)CCc1c-2c(Br)n(Cc2ccccc2)c1Br | 93.7% (inactive)

system: 786-0 renal; experiment: as above; settings: 10 µM unless noted

SMILES | growth
O=[N+]([O-])c1cc2c(cc1Br)-c1ccccc1C2 | 88.4% (inactive)
Clc1ccc(Nc2nc(Nc3ccccc3)nc(Nc3ccc(-c4cc(-c5ccc(Cl)cc5)on4)cc3)n2)cc1 | 53.9% (inactive)
Cc1cc(=O)c2c(C)ccc(C)c2[nH]1 | 96.4% (inactive)
Cc1cc(=O)[nH]n1-c1cc(Cl)ccc1N | 104% (inactive)
CC(C)OC1=C(Cl)C(=O)c2ccccc2C1=O | 108% (inactive)
COc1cccc(C2CC(=O)Nc3cc4c(cc32)OCO4)c1OC (stereo unspecified) | 114% (inactive)
COc1ccccc1CNCCCCCCCCCCCCN1C(=O)c2ccc3c4c(ccc(c24)C1=O)C(=O)N(CCCCCCCCCCCCNCc1ccccc1OC)C3=O | -73.7% (active)
O=C1C=CC(=O)N1CCCCCCCCCCN1C(=O)C=CC1=O | 88.7% (inactive)
Cc1ccc(N=c2nc3sc4c(C)ccc(C)c4n3c(N)c2C#N)cc1 | 101% (inactive)
COc1cc2nc(SCc3cc(OC)c(OC)c(OC)c3)n(-c3ccccc3OC)c(=O)c2cc1OC | 91.4% (inactive)
Cc1nc2nc(C(F)(F)F)[nH]c2nc1C | 93.5% (inactive)
CC(C)(C)[Si](C)(C)OC1[C@@H](CNC(=O)NC(=O)CCl)O[C@@H](n2cnc3c(N)ncnc32)[C@H]1O[Si](C)(C)C(C)(C)C (stereo partly specified) | -55.4% (active)
Fc1ccccc1Nc1ccc2nnc(-c3ccncc3)n2n1 | 101% (inactive)
NC(=O)c1nc2c([nH]c1=O)CCCC2 | 106% (inactive)
CCN1CCN(C(=S)SCC(=O)Nc2nc3ccc(OC)cc3s2)CC1 | 107% (inactive)
O=C(NCc1cccnc1)c1ccc([N+](=O)[O-])o1 | 4.89% (active)
N#CC1=C(N)Oc2cc(N)ccc2C1c1ccc(F)cc1 (stereo unspecified) | 86.6% (inactive)
O=c1[nH]c(-c2ccncc2)nc2sc3c(c12)CCCCCC3 | 80.4% (inactive)
CC1SC(c2cccc(Oc3ccccc3)c2)N(CCc2cccs2)C1=O (stereo unspecified) | -29.6% (active)
COc1ccc(-c2c(-c3cc4c(c(OC)c3OC)OCO4)noc2N)cc1 | 38.4% (inactive)

SMILES | growth
c1ccc(-c2n(Cc3ccc4ccccc4n3)c3ccccc3[n+]2Cc2ccc3ccccc3n2)cc1 | 11.9% (inactive)
O=S(=O)(Nc1ncccn1)c1ccc(Nc2ccc3nnc(-c4ccncc4)n3n2)cc1 | 103% (inactive)
CC(=O)c1cc(C)c(OC(=O)c2ccccc2)c(C)c1 | 100% (inactive)
Oc1ccccc1/C=N/Nc1nc2ccccc2s1 | 73.4% (inactive)
O=C1NC(=S)S/C1=C\c1cccc([N+](=O)[O-])c1 | 91.5% (inactive)
COCCOC1=C(Cl)C(=O)c2ccccc2C1=O | 81.8% (inactive)
O=C1NC(=O)C(CSc2ccccc2)(c2ccccc2)N1 (stereo unspecified) | 103% (inactive)
Clc1ccccc1Nc1ccc2nnc(-c3ccncc3)n2n1 | 75.7% (inactive)
COc1cc(CNCCCN2C(=O)c3ccc4c5c(ccc(c35)C2=O)C(=O)N(CCCNCc2cc(OC)c(OC)c(OC)c2)C4=O)cc(OC)c1OC | -30% (active)
O=C1C(OCCOc2ccccc2)=C(OCCOc2ccccc2)C(=O)c2ccccc21 | 100% (inactive)
COc1ccc(OC)c(C2C(C#N)=C(N)Oc3cc(O)ccc32)c1 (stereo unspecified) | 96.7% (inactive)
O=C1c2ccccc2C(=O)c2c(Nc3ccc(CCO)cc3)ccc(O)c21 | 104% (inactive)
CCOC(=O)c1c(Cl)c2c(n1Cc1ccc(OC)cc1)-c1oncc1CCC2 | 90.4% (inactive)
Cc1oc2c(c1C(=O)N1CC[C@@H](N)C1)C(=O)c1c(c(O)c3ccccc3c1O)C2=O | 41% (inactive)
O=C1c2[nH]cc(CN[C@@H]3CCCN3)c2C(=O)c2c1c(O)c1ccccc1c2O | -83.1% (active)
O=C1C(N2CCOCC2)=Cc2cccc3cccc1c23 | 103% (inactive)
COc1ccc(Cn2c(Br)c3c(c2-c2cc(OC)c(OC)c(OC)c2)CCc2sc(N)nc2-3)cc1 | 40.2% (inactive)
Nc1nc2c(s1)CCc1c-2c(Br)n(Cc2ccccc2)c1Br | 102% (inactive)
COC(=O)/C=C1/CCC2C3CCC4=CC(=O)C(Br)CC4(C)C3C(=O)CC12C (stereo unspecified) | 83.8% (inactive)
